High-throughput results as filed in PubChem.
Rows were chosen to be rich in hits. Some 21% of all compounds tested hit in one or more screens of this group.
Cycloheximide cs = counter-screen for Shiga toxin inhibitors: cycloheximide protein synthesis inhibition | cell reporter, cycloheximide protein synthesis inhibition counterscreen | max response, % | actives 12% (n = 300,000) | AID 2314; in the data active = max response mostly above about 13%, no sharp cut-off; inactive = mostly below about 14%; also: read at 38.3 µM for the half of the compounds with a filed dose; 0% is about no effect
Pf growth 96h = inhibits malaria parasite growth, 96 h; P. falciparum luciferase reporter growth, 96 h; Potency, µM (titrated, usually from 28.7 µM), inactives show at the highest dose activity change, negative = inhibition, actives largely listed as inhibitors; actives 6.9% (n = 320,000); AID 504834; also: potency is read from the fitted curve at half-maximal effect; % is scaled to controls: 0 for no effect and ±100 for the full control effect
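Two-generation exposure (96 h) targets delayed-death phenotype. Reporter parasites carrying integrated firefly luciferase, in red cells at 2% hematocrit and 0.05% parasitemia final, kept at 37 C, 5% CO2; luminescence loss indicates inhibition.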
Pf growth 48h = P. falciparum growth inhibition at 48 hours (one generation) | P. falciparum luciferase growth in erythrocytes, 48 h | Potency, µM (highest dose often 28.7 µM), without a hit: at the highest dose activity change, negative = inhibition, actives largely listed as inhibitors | actives 5.9% (n = 310,000) | AID 504832; also: potency is read from the fitted curve at half-maximal effect; % is scaled to controls: 0 for no effect and ±100 for the full control effect
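Growth was read as firefly luciferase luminescence after a 48 h, 37 C, 5% CO2 exposure of compounds to reporter-bearing P. falciparum cultures (0.1% parasitemia, 2% hematocrit final) in Albumax-supplemented RPMI 1640.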
NS1 inh = influenza NS1 inhibition | Potency, µM (top dose mostly 46.1 µM), for inactives: top-dose activity, positive = more growth | actives 0.4% (n = 270,000) | AID 2326; calls by dose curve; also: potency is read from the fitted curve at half-maximal effect; actives are rising curves; nearly all actives have a fitted effect of over 50% in size
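Growth recovery, yeast-based: influenza A NS1 expressed in S. cerevisiae causes slow growth, and suppressors are detected by OD600. The parent strain without NS1 is used as positive control.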
Shiga inhibitor = inhibitors of Shiga toxin in Vero cells. Vero cells, Shiga toxin protein synthesis inhibition reporter. inhibition, % at 38.7 µM. actives 9.2% (n = 290,000). AID 2315; in the data active = inhibition mostly above about 28%, no sharp cut-off; inactive = mostly below about 43%; also: 0% is about no effect
Active calls of the source: *; ? = inconclusive; / = not tested or not shown; + = active, no number; [ ] = remark or other dose. Unless noted, calls follow the shape of the dose curve; as a rule, active = well fitted inhibition curve with a large enough effect; inconclusive = small, poorly fitted or top-dose-only effect, or another doubt; inactive = no such curve, though single readings can be large or run the other way.

SMILES | Cycloheximide cs | Pf growth 96h | Pf growth 48h | NS1 inh | Shiga inhibitor
Cc1csc(N(C(=O)c2cccc(S(=O)(=O)N(C)C)c2)c2ccccc2)n1 | 3 | 8.3µM* | -17% | -13% | 6
CC(=O)c1cc(F)ccc1OCC(=O)N1CCN(c2ccc(F)cc2)CC1 | -3 | -25% | 4.1µM* | -2% | -5
COc1cccc(NC(=O)Cc2ccccc2)c1 | -3 | ? | 8% | -5% | 16
COc1cccc(C(=O)Nc2nc(-c3ccc4c(c3)OCO4)cs2)c1 | 3 | 1% | 1% | -2% | 16
O=C(CSc1ncnc2c1cnn2-c1ccc(Cl)cc1)NCc1ccc2c(c1)OCO2 | 7 | 69% | 36% | 1% | 22
CC1(CC(=O)N/N=C/c2cc3c(cc2Br)OCO3)OCCO1 | 9 | ? | 1% | / | 12
CCOc1ccc(CNC(=O)c2ccc(Sc3ccc(C)cc3)c(NC(C)=O)c2)cc1 | -3 | 34% | 2% | 11% | 1
COc1cc(NC(=O)Cn2cnc3sc(C)c(S(=O)(=O)N4CCOCC4)c3c2=O)cc(OC)c1OC | 9 | 33% | 0% | 5% | -12
COc1ccc(CCNCc2cccc(C(F)(F)F)c2)cc1OC | 1 | 39% | -16% | / | -10
O=C(c1ccccc1[N+](=O)[O-])N1CCN(c2ccc(N3CCOCC3)nn2)CC1 | / | -5% | -17% | / | /
CC(NC(=O)C1CC2CCCC(C1)C2=O)c1ccccc1 (centres undefined) | -1 | 5% | -2% | 19% | -11
COc1ccc(/C=C2\Sc3ccc(C(=O)NCCCN4CCCC4)cc3N(C)C2=O)cc1OC | -3 | ? | ? | 2% | -8
O=C(O)c1cc2ccccc2c(Cc2c(O)c(C(=O)O)cc3ccccc23)c1O | / | / | / | 0% | /
CCC(C)c1ccccc1NC(=O)c1cc2cccc([N+](=O)[O-])c2[nH]1 (centres undefined) | 39* | 2.9µM* | ? | -87% | 32
COc1ccc(-c2csc(NC(=S)NC(=O)c3cccs3)n2)cc1Br | 6 | -8% | 0% | 7% | -2
CSc1nnc(-c2ccccc2N=Cc2c(C)[nH]n(-c3ccc4ccccc4c3)c2=O)c(=O)[nH]1 | 33* | 80% | 62% | 10% | 37
CC(C)(C)OC(=O)N1Cc2ccccc2C[C@H]1C(=O)NCC(=O)Nc1ccc2c(c1)OCCO2 | 52* | 49% | 74% | 3% | 114*
CSc1nc(Oc2ccc(Cl)cc2)c2sccc2n1 | -3 | 9.3µM* | ? | 4% | 6
CN(CCOc1ccccc1)CC(=O)Nc1ccc(Cl)cc1[N+](=O)[O-] | -2 | 19% | 4% | / | 18
Cc1ccc(N=Nc2c(O)ccc3n[nH]nc23)cc1 | 42* | 37% | 90% | -86% | 103*
CC(C)=CCN1CCN(Cc2nc(-c3ccccc3)cs2)CC1CCO (centres undefined) | 8 | 16% | 0% | 6% | 15
O=C(NCCOc1ccccc1F)C1CCC(=O)N(CCc2cccc(F)c2)C1 (centres undefined) | 2 | 15µM* | ? | -25% | 8
CC1CCC(NC(=O)C2CCC(CNS(=O)(=O)c3cccc4cccnc34)CC2)CC1 (centres undefined) | 2 | 12µM* | -9% | 10% | 8
CCc1nnc(NC(=O)c2ccc(S(=O)(=O)N(C)c3ccccc3)cc2)o1 | -4 | ? | ? | / | 18
COC(=O)c1cc(NC(=O)/C=C/c2ccccc2)ccc1O | 48* | 35% | 130% | -8% | 121*
SMILES | Cycloheximide cs | Pf growth 96h | Pf growth 48h | NS1 inh | Shiga inhibitor
COc1ccc(NC(=O)N2CCC(C(=O)c3ccc(F)cc3)CC2)cc1 | 9 | 31% | -16% | -10% | 8
Cc1ccc2[nH]c3nc(SCCN4CCOCC4)nnc3c2c1 | 28* | 79% | 3% | -2% | 86*
NC(=O)C1CCN(C(=O)COc2ccc3ccc(=O)oc3c2)CC1 | -1 | 7% | 49% | 5% | -4
COCCCNC(=O)CCCCCNS(=O)(=O)c1ccc(Br)cc1 | -6 | ? | -9% | / | 4
C[C@@H]1[C@H](O)C[C@@]23COC(=O)C2=CCC[C@@H]3[C@@]1(C)CC/C(=C/CO)CO | / | 5% | -5% | / | /
COC(=O)c1cccc(NC(=O)c2ccc[n+]([O-])c2)c1 | 6 | 247% | ? | 27% | /
CC(=O)N(CCC(Cc1ccccc1)c1ccc2c(c1)OCO2)Cc1ccc(Cl)cc1 (centres undefined) | 4 | 8.3µM* | 9.3µM* | 20% | 0
C[C@]1(c2ccccc2)O[C@@H]2C[C@@H]3[C@@H]4CCC5=CC(=O)C=C[C@@]5(C)[C@]4(F)[C@H](O)C[C@]3(C)[C@@]2(C(=O)CO)O1 | / | / | / | -5% | /
COc1ccc(-c2c(O)c3cc(O)cc(O)c3oc2=O)cc1 | 44* | / | / | / | 71*
COc1ccccc1NC(=O)CN(C)S(=O)(=O)c1cc(C)ccc1OC | 1 | -24% | / | -17% | -17
CCCCn1c2ccc(F)cc2c2nnc(SCCN3CCCCC3)nc21 | -1 | -2% | ? | 2% | -7
CCCCc1ccc(/C(C)=N/NC(=O)C2CCCC2)cc1 | 8 | ? | 42% | 10% | -3
O=S(=O)(NCCNC/C=C/c1ccc(Br)cc1)c1cccc2cnccc12 | / | / | / | -11% | /
c1ccc(CCNc2cnccn2)cc1 | 18* | 31% | / | -1% | 34*
CC(OC(=O)c1cc(O)c2ccccc2c1O)C(=O)Nc1ccc(C(N)=O)cc1 (centres undefined) | / | 12µM* | ? | / | /
CCOC(=O)c1cc(-c2ccc(OC)cc2)nn1-c1ccc(C(=O)O)cc1 | -3 | -3% | -13% | 0% | -10
CCOc1ccc2c(c1)C(C)=CC(C)(C)N2C(=O)Nc1ccccc1F | 1 | 9.3µM* | -2% | -10% | 24
CCCCC(=O)Nc1ccccc1Oc1ccccc1 | -3 | 10% | -13% | / | 7
COc1ccc(CCNC(=O)CSc2ccsc2[N+](=O)[O-])c(OC)c1 | -1 | 1.7µM* | ? | / | 3
O=C(OCCN1CCCCC1)c1ccc(O)cc1 | 23* | / | 6% | 14% | 19
CCOc1ccc(NC(=O)CN(C)C(=O)c2ccc(OCC3CCCO3)cc2)cc1OCC (centres undefined) | -4 | -1% | -8% | 1% | -24
CCC(C(=O)Nc1cccc(S(=O)(=O)N(C)c2ccccc2)c1)c1ccccc1 (centres undefined) | / | ? | 9.3µM* | / | /
S=C(NCc1ccco1)Nc1ccc(Cl)cc1Cl | 22* | 33% | 73% | -5% | +
Cn1c(SCC(=O)NCCc2ccccc2)ncc(C(=O)Nc2ccccc2)c1=O | / | 24% | 20% | / | /
CCOc1ccc2nc(N3CCC(C(=O)N4CCN(c5ccccn5)CC4)CC3)sc2c1 | 0 | 45% | ? | -36% | 20
SMILES | Cycloheximide cs | Pf growth 96h | Pf growth 48h | NS1 inh | Shiga inhibitor
CCC(C)N(C(=O)COc1ccccc1C(=O)NCc1ccccc1)C1CCS(=O)(=O)C1 (centres undefined) | -4 | 9.3µM* | ? | -2% | -12
C/C(=N\NC(=O)C(=O)Nc1cc(Cl)ccc1Cl)c1ccncc1 | -4 | 48% | 13% | 4% | 2
Cc1cc(OC(=O)c2ccc(S(=O)(=O)N3CCOCC3)cc2)c([N+](=O)[O-])c(=O)[nH]1 | 3 | ? | 2% | / | 11
Cc1ccc(-c2c(C(=O)N/N=C/c3ccc(OC(C)C)cc3)nnn2-c2nonc2N)cc1 | 14 | ? | 10µM* | 9% | -5
NC(=O)C1CCN(S(=O)(=O)c2cc3c4c(c2)CCN4C(=O)CC3)CC1 | / | -9% | ? | / | /
O=C(CSCCO)Nc1ccc(C2CCCCC2)cc1 | 48* | / | 80% | -40% | 97*
Cc1ccc(-n2c(O)cnc2Nc2nc(C)cc(C)n2)cc1 | -2 | 0.29µM* | 13% | 5% | -26
CC(=O)c1cccc(NC(=O)C(Sc2ncnc3ccccc23)c2ccccc2)c1 (centres undefined) | 8.0* | 4.7µM* | 12µM* | ? | 9
CCCCN(C)S(=O)(=O)c1ccc(C(=O)N(CCN(C)C)c2nc3ccc(C)cc3s2)cc1 | 20* | 46% | 11% | / | 44*
CSCC[C@@H](CO)NC(=O)c1ccc2nc(C3CCCCC3)oc2c1 | -3 | ? | -6% | 1% | -3
